CHRM1 antagonist: human CHRM1 antagonism; P11229; inhibition, % at 3 µM; hit rate 1.3% among 360,000; CHO-K1 hM1, Fluo-8 calcium fluorescence, ACh EC80 antagonist;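 active = percent inhibition above its own plate's cutoff, namely the mean of that plate's compound wells plus 3 SD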;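 also: peak over basal fluorescence ratio during 140 s after agonist addition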
Target sequence (P11229 whole entry, looked up): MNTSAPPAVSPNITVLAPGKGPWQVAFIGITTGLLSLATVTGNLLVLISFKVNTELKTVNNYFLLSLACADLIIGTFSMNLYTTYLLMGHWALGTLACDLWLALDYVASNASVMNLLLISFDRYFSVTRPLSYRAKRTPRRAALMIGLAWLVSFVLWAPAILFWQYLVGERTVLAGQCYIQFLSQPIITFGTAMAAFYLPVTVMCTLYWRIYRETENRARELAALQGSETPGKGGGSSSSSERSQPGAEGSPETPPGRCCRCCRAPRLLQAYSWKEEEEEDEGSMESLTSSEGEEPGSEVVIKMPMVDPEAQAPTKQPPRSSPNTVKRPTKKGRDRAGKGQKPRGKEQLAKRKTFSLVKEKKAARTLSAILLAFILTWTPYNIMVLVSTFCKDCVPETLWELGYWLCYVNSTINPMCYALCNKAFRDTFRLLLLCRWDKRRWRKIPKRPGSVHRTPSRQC
CHRM1 agonist: activates human CHRM1 receptor. P11229. CHO-K1 hM1, Fluo-8 calcium fluorescence, agonist mode; 0% DMSO, 100% acetylcholine EC100. activation, % at 3 µM. hit rate 0.33% among 360,000. AID 588814;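 active = activation above the run's mean compound activation plus 3 SD, cut at about 16% in these data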;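 also: peak over basal fluorescence ratio within a 140 s kinetic read after compound addition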
CHO-K1 Ca ag: counter-screen for M1 agonists: effect in parental CHO-K1 cells; AID 602248; Fluo-8 calcium fluorescence; scaled to maximal ATP response, vehicle zero; hit rate 0.48% among 360,000; activation, % at 3 µM; in the data active = activation above about 15%;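 also: untransfected CHO-K1 host cells lacking M1 receptor as counterscreen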
CHRM1 PAM: positive allosteric modulators of human M1 muscarinic receptor; P11229; CHO-K1 hM1, Fluo-8 calcium fluorescence, ACh EC20; 0% = ACh EC20, 100% = maximal ACh; activation, % at 3 µM; hit rate 0.088% among 360,000; AID 588819; in the data active = activation above about 19%, passing the limit was not always enough
CHO-K1 Ca antag: nonselective inhibitor or artifact in parental CHO-K1 cells | ATP-induced calcium, Fluo-8 fluorescence | AID 602250 | hit rate 0.6% among 360,000 | inhibition, % at 3 µM;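 active = inhibition above a per-plate cutoff, the plate's mean sample inhibition plus 3 SD, cut at about 24% in these data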
M1 PAM parental: nonselective activator or artifact in parental CHO-K1 calcium assay. AID 602247. ATP EC20, Fluo-8 calcium fluorescence; 0% at ATP EC20, 100% at ATP max. activation, % at 3 µM. hit rate 0.02% among 360,000;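 active = activation above the run cutoff, the mean activation of all test compounds plus 3 SD, cut at about 40% in these data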;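 also: peak over basal fluorescence ratio in a 140 s read after ATP addition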
A number is an active result; - = inactive. Most compounds without a hit are left out; they make up all but 2.3% or so of the library.

SMILES | CHRM1 antagonist | CHRM1 agonist | CHO-K1 Ca ag | CHRM1 PAM | CHO-K1 Ca antag | M1 PAM parental
CCCn1nnc(NC(=O)c2ccc([N+](=O)[O-])cc2Cl)n1 | - | - | 15.2 | - | - | -
CC(C)C[C@H]1CNC(=S)N1CC1CCN(CCCCc2ccccc2)CC1 | 52 | - | - | - | - | -
Cc1ccc(CN2CC(N3CC=CC3)CS2(=O)=O)cc1 (stereo unspecified) | - | - | - | - | - | -
O=C(NCC1CCCO1)c1ccccc1OCc1ccc(F)cc1 (stereo unspecified) | - | - | 23.1 | - | - | -
O=S(=O)(CC(O)(c1ccccc1)c1ccccc1)CC(O)(c1ccccc1)c1ccccc1 | - | - | - | - | - | -
CN(C)c1ccc(/C=C/C(=O)c2cccnc2)cc1 | - | 60 | 65 | - | - | -
Cc1[nH]c2ccccc2c1C(=O)C(C)OC(=O)c1ccccc1NCCO (stereo unspecified) | - | - | - | - | - | -
Cn1nccc1C(=O)c1ccc(Cl)cc1 | - | - | - | - | 24 | -
O=C(COc1cc(F)ccc1[N+](=O)[O-])NCC1CCCO1 (stereo unspecified) | - | - | - | - | - | -
O=C(NCc1cccc(F)c1)c1cccc2c1C(=O)c1ccc(N3CCCC3)cc1S2(=O)=O | 33.0 | 26.6 | - | - | - | -
Cc1cc(C)c(S(=O)(=O)N(C)CC(=O)NC2CCCC2)c(C)c1 | - | - | - | - | - | -
Cc1ccc(S(=O)(=O)N2CCCCC2)cc1NC(=O)c1ccncc1 | - | - | - | - | - | -
O=C1[C@H](Oc2ccccc2)[C@@H](c2ccncc2)N1c1ccncc1 | - | - | - | - | - | -
COc1ccc(C(C)=O)cc1CSc1nncn1-c1ccccc1 | - | - | - | - | - | -
CC(C)(CO)CNC(=O)CCc1nnc(C2(c3ccc(Cl)cc3)CCC2)o1 | - | - | - | - | - | -
c1ccc(-c2ccc(CN3CCN(c4ncccn4)CC3)cc2)cc1 | - | - | - | - | 25 | -
CC(C)(C)C(=O)Nc1ccc(Sc2ccc([N+](=O)[O-])cc2)cc1 | 35.3 | - | - | - | - | -
CCN1CCN(c2ccc(NC(=O)c3ccc(OC)c(S(=O)(=O)N4CCCC4)c3)cc2)CC1 | - | - | - | - | - | -
COc1cc(C(=O)c2ccccc2C(=O)O)c(OC)c2c1CCCC2 | - | - | - | - | - | -
COc1ccc(NC(=O)Nc2cccc([N+](=O)[O-])c2)cc1Cl | - | - | - | - | 30 | -
CCOCCCNC(=O)c1[nH]c(C)c(C(C)=O)c1C | - | - | - | - | 24 | -
CCCCCC[N+](C)(C)CC/C=C1/c2ccccc2Sc2ccc(Cl)cc21 | 99 | - | - | - | - | -
CCOC(=O)c1sc(=S)n(-c2ccccc2Cl)c1SC | 100 | - | - | - | - | -
CCOc1ccc(NCc2cccn2-c2nnc(N3CCC(C(=O)NCCCN4C(C)CCCC4C)CC3)s2)cc1 (stereo unspecified) | 77.8 | - | - | - | - | -
CCC(C)N(CCNC(=O)c1ccc2c(c1)NC(=O)c1ccccc1S2)C1CCCCC1 (stereo unspecified) | 56 | - | - | - | - | -
SMILES | CHRM1 antagonist | CHRM1 agonist | CHO-K1 Ca ag | CHRM1 PAM | CHO-K1 Ca antag | M1 PAM parental
O=C(NC1CCCCC1)N1CCN(c2ccc(Cl)cc2)CC1 | - | - | - | - | - | -
C=CCN1C(=O)/C(=C/c2ccc(OC(C)=O)c(OCC)c2[N+](=O)[O-])SC1=S | - | - | - | - | 25 | -
CCOC(=O)C1CCCN(CC(=O)Nc2cc(C)cc(C)c2)C1 (stereo unspecified) | - | - | - | - | - | -
COc1ccccc1C(=O)OCC(=O)NC(C)CCc1ccccc1 (stereo unspecified) | - | - | - | - | - | -
COc1ccc(C(=O)Nc2ccccc2Cc2ccccc2)c(OC)c1 | - | - | - | - | - | 52
O=C(Cc1ccccc1)Nc1cccc(-c2nnc(-c3ccco3)o2)c1 | - | - | - | - | - | -
CCOc1cccc(CN2CCCC(C(=O)Nc3cccc(-n4cccn4)c3)C2)c1 (stereo unspecified) | - | - | - | - | - | -
COc1ccc(NC(=O)c2ccc(NC(=O)CSc3nc(N)cc(=O)[nH]3)cc2)cc1 | - | - | - | - | - | -
CC(NC(=O)Nc1ccc(Cl)cc1)c1ccccc1 (stereo unspecified) | - | - | 29 | - | - | -
COc1ccc(S(=O)(=O)N(C)[C@H]2C[C@H]3c4cc(Oc5ccccc5C)ccc4CCN3C(=O)[C@H]2[C@H](C)O)cc1 | - | - | - | - | - | -
Cc1nc(SCC(=O)NC2CCS(=O)(=O)C2)c2c3c(sc2n1)CCCC3 (stereo unspecified) | 26.5 | - | - | - | - | -
CC(NC(=O)COC(=O)Cc1ccsc1)c1ccccc1 (stereo unspecified) | - | - | 18 | - | - | -
CCc1ccc(C(=O)COC(=O)c2cc([N+](=O)[O-])ccc2N2CCOCC2)cc1 | - | - | - | - | - | -
N#C/C(=C\C=C\c1ccccc1)C(=O)NCc1ccco1 | - | - | - | - | - | -
CCn1cc(CNC(=S)Nc2cccc(Cl)c2C)cn1 | - | - | - | - | - | -
COc1ccc(N2C[C@H](C)[C@@H](CC(=O)Nc3ccc(Br)cc3)C2=O)cc1 | - | - | - | - | 25 | -
O=C(Nc1ccccc1)c1ccccc1OCc1ccc(F)cc1 | - | - | - | - | - | -
O=C(NCCSCc1ccccc1)c1ccc(C2SCC(=O)N2Cc2ccccc2)cc1 (stereo unspecified) | 60 | - | - | - | - | -
O=C(c1cc([N+](=O)[O-])ccc1N1CCOCC1)N1CCN(c2ccc([N+](=O)[O-])cc2)CC1 | 32.4 | - | - | - | - | -
O=C1CN(S(=O)(=O)c2cc(C(F)(F)F)ccc2Cl)CCN1 | - | - | - | 30 | - | -
COc1ccc(Nc2ncnc3ccccc23)c(OC)c1 | - | - | - | - | - | -
CC(C)(C)c1ccc(S(=O)(=O)Nc2ccc(Cc3ccncc3)cc2)cc1 | 61.8 | - | - | - | 24.4 | -
CCCCc1ccc(-n2c(Cc3cccs3)n[nH]c2=S)cc1 | - | - | - | - | - | -

From PubChem BioAssay
